Among all 350,000 compounds or so, about 31,000 (8.9%) were called active. Another 15% or so got no clear call; they are omitted. Calls come from the whole dose curve; as a rule, active = well fitted inhibition curve with a large enough effect; inconclusive = small, poorly fitted or top-dose-only effect; inactive = no such curve, though single readings can be large or run the other way. The list comes from a sample in which actives are over-represented; it also holds similar structures and randomly drawn compounds.
What follows are compounds tested against Histone-lysine N-methyltransferase EHMT2 (Homo sapiens) (UniProt Q96KQ7) (assay: qHTS Assay for Inhibitors of Histone Lysine Methyltransferase G9a). Conditions: G9a H3K9 monomethylation, AlphaScreen, 2 h; series mostly up to 59 µM.
Sequence of Histone-lysine N-methyltransferase EHMT2 (Homo sapiens) (Q96KQ7 913-1193 limits assumed): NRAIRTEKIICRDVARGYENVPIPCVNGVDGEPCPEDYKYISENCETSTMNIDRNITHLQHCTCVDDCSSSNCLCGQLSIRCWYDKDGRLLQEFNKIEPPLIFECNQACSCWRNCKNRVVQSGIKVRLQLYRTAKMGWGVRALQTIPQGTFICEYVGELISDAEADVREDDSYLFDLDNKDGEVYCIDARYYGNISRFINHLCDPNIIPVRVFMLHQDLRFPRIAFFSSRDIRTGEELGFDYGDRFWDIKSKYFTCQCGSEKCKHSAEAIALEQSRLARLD
Excerpt: Methylated lysines, on the N-terminal tails of histone proteins serve as epigenetic markers to recruit factors that can then modify local chromatin structure to lead to functional consequences. G9a and other members of the SUV39 family of the SET domain-containing superfamily of histone lysine methyltransferases (HMT) have been identified to specifically methylate Lys9 of histone H3 (H3K9). G9a catalyzes the mono- and di-methylation of H3K9 in mammalian euchromatic regions, where the resulting H3K9me2 is indicative of transcriptional repression. […] The inhibition of G9a will result in transcriptional activation and work synergistically with DNA methyltransferase and histone deacetylase inhibitors, to kill cancer cells. This qHTS assay for identification of G9a inhibitors is a chemiluminescence based AlphaScreen (PerkinElmer). Methylation of biotinylated-histone peptide is measured through specific antibody-based detection, in conjunction with streptavidin-coated donor and anti-IgG antibody-coated acceptor beads. The method is particularly well suited for detection of inhibitors acting by the desired histone peptide competitive mechanism and is applicable to testing other HMTs. Although AlphaScreen has significant advantages with its utility in a variety of epigenetic target assays, the primary screening data provided in this deposition should be used with caution due to the prevalence of screening artifacts. An AlphaScreen counterscreen is highly recommended to be run against any putative actives to eliminate non specific artifacts. Alternatively, one can use other AlphaScreen assays in PubChem to filter out promiscuous hits. Quinn et al. A chemiluminescence-based method for identification of histone lysine methyltransferase inhibitors. Mol Biosyst 6(5): 782-8. 2010. PMID: 20567762 [2] Baell,Holloway. New substructure filters for removal of pan assay interference compounds (PAINS) from screening libraries and for their exclusion in bioassays. J Med Chem. 53(7):2719-40. 2010. PMID: 20131845 NIH Molecular Libraries Probe Production Network [MLPCN] NIH Chemical Genomics Center [NCGC] Structural Genomics Consortium (SGC) NIH Grant: 5U54 MH084681-02
To each well of a 1,536w plate, 2ul of HMT enzyme (final 20nM) were added, using a nanoliter dispenser. The G9a- and GLP-inhibitor BIX-01294 (CID: 25150857) are used as an intraplate control, with a 16-point titration in duplicate. A Kalypsys pin-tool transferred 23nl of library compound solution in DMSO to each well. Following a 15 min incubation of enzyme with compounds at room temperature, 1ul mixture of b-H3K9 peptide substrate (final 500nM) and SAM cofactor (final 20uM) were added. Reactions were allowed to proceed at room temperature for 2 hours. Methylated b-H3K9 peptide product was detected with 0.5 ug/mL rabbit polyclonal anti-monomethyl histone H3K9 antibody (Abcam Inc., Cambridge, MA) and 20 ug/mL each streptavidin-coated donor and anti-rabbit IgG acceptor AlphaScreen beads. Antibody and beads were added in a 1ul dispense, for a final volume of 4ul, and plates were incubated, protected from the light, for 10 min at room temperature. Microplates were then read on an EnVision multilabel plate reader using the 1,536 plate HTS AlphaScreen aperture (excitation time 80 ms, measurement time 240 ms).
% is set by controls: 0 for no effect and ±100 for the full control effect; potency is the fitted concentration of half-maximal effect.
Note: nearly all actives have a fitted effect of over 75% in size.

Potency, inactive:
COc1ccc2cc(C(=O)NCC3CCCO3)[nH]c2c1 (centres undefined)
O=C(Cn1c(-c2cccs2)cc2ccccc21)NCCc1ccc(Cl)cc1
COc1ccc(NC(=O)CSc2nccn2Cc2ccc3c(c2)OCO3)cc1
COc1cccc(-c2nc3n(n2)C(c2ccccc2Cl)C(C(N)=O)=C(C)N3)c1 (centres undefined)
COc1ccccc1CNS(=O)(=O)c1cc(Br)cc2c1N(C(C)=O)C(C)C2 (centres undefined)
O=C(CCSCc1ccccc1F)N1CCN(c2ccc(Cl)cc2)CC1
COc1ccccc1Nc1cc(C(=O)NCCCN(C)C2CCCCC2)c2ccccc2n1
O=C(NCCc1c[nH]c2ccccc12)C1CCN(Cc2ccc(Br)cc2)CC1
O=C1c2ccccc2C(=O)N1CCC(c1ccccc1)c1ccco1 (centres undefined)
COc1ccc(-n2nc(C(=O)NCCc3ccc(Cl)cc3)c3c4ccccc4n(C)c3c2=O)cc1Cl
CN1C(=O)c2ccccc2Sc2ccc(NC(=O)Cc3ccc(Cl)cc3)cc21
COc1cccc(CC(=O)Nc2ccc(-c3csc(C)n3)cc2)c1
C=CCn1c(COc2ccccc2C)nnc1SCC(=O)O
COc1ccc(C)cc1-n1c(-c2ccc(C)cc2)cc2c1CC(C)(C)CC2=O
COc1cccc(C(=O)Nc2ccc3oc(-c4ccc5ccccc5c4)nc3c2)c1
CCOc1cc(C(=S)N2CCOCC2)ccc1OS(=O)(=O)c1ccc(Br)cc1
C=CCNC(=S)NNC(=O)c1cc(Cl)ccc1OC
CC(C)NC(=S)N1CCN(C(c2ccccc2)c2ccccc2)CC1
CCCSc1nc2c(c(=O)n(C)c(=O)n2C)n1Cc1ccc(C)cc1
COc1ccc(OC)c(-n2nnc3c(sc4nc(C)c(Br)c(C)c43)c2=O)c1
CCn1c(=O)c(=O)n(CC)c2cc(N3CCCCC3)c(NC(=O)c3cccc(F)c3)cc21
CCOc1ccc(NC(=O)CCC(=O)N2CC(C)Oc3ccc(C)cc32)cc1 (centres undefined)
CN(C)S(=O)(=O)c1ccc(N2CCCC2=O)c([N+](=O)[O-])c1
CCOc1ccc(S(=O)(=O)N2CCN(C(=S)NCC3CCCO3)CC2)cc1 (centres undefined)
O=C(CC1N=C2c3ccccc3N=C(SCc3ccc(F)cc3)N2C1=O)NCc1cccs1 (centres undefined)
COC(=O)c1cnc(N2CCN(c3ccccc3OC)CC2)c2ccccc12
Cc1ccc(N(CC(=O)NCc2ccc(Cl)cc2)S(=O)(=O)N(C)C)cc1
O=C(Cc1ccccc1Cl)N1CCOCC1
COc1ccccc1C1CCN(c2ccc([N+](=O)[O-])cn2)CC1
Cc1ccc(CNC(=O)Cn2c(=O)ccc3cc(S(=O)(=O)N4CCCC4)ccc32)cc1
CCCCNC(=O)C1CCCN(c2nnc(C)c3c(C)n(-c4ccc(Cl)cc4)nc23)C1 (centres undefined)
CN1CCN(c2ccc(S(=O)(=O)N3CCCCC3)cc2NC(=O)Cc2ccccc2F)CC1
C=CCOC(=O)C1=C(C)NC(SCC(=O)OCC)=C(C#N)C1c1ccc(C)cc1 (centres undefined)
COCCCNC(=S)NC(=O)c1ccc([N+](=O)[O-])cc1
CSc1ccc(C2C(C(=O)Nc3ccccc3)=C(C)Nc3nc4ccccc4n32)cc1 (centres undefined)
CCOC(=O)c1c(NC(=O)CCC(=O)NCc2ccco2)sc2c1CCCC2
O=C(Cn1c(=O)n(Cc2cccs2)c(=O)c2cccnc21)Nc1ccc(F)cc1
CCOc1ccc(NC(=O)CSc2nncn2C)cc1
Cc1cc(C)cc(Nc2ncnc3onc(-c4ccc(F)cc4)c23)c1
CCCCCC(=O)Nc1ccc(S(=O)(=O)Nc2ccc(Cl)nn2)cc1
COc1ccc(Cn2ccn(Cc3cccc(OC)c3)c(=O)c2=O)cc1
COc1ccc(/C=N/OCc2ccccc2C#N)c(OC)c1
Cc1ccc(-c2noc(-c3nnn(-c4cccc(C(F)(F)F)c4)c3N)n2)cc1
COc1ccc(OC)c(-n2c(=S)[nH]c3cc(C(=O)N4CCCCC4)ccc3c2=O)c1
Cc1cc(N2CCN(c3cccc(C(F)(F)F)c3)CC2)n2nc(-c3ccccc3)nc2n1
O=C(Nc1ccc2nc(SCC(=O)N3CCCc4ccccc43)sc2c1)c1ccc(F)cc1
Fc1ccccc1Oc1ncnc2c1oc1ccccc12
Cc1nc2ccccn2c(=O)c1NC(=O)c1cccs1
O=C(NCCCN1CCCC1=O)c1ccc(S(=O)(=O)Nc2ccccc2)cc1
CS(=O)(=O)Nc1cccc(C2=NN(C(=O)c3cccc(F)c3)C(c3cccs3)C2)c1 (centres undefined)
Cc1ccc(C(C)C)c(OCCSc2nc3ccccc3n2CC(=O)O)c1
COc1ccccc1Nc1nc(N)nc(N)c1S(=O)(=O)c1ccccc1
CCc1ccc(C(=O)NN=C2CCCCCC2)s1
CCOC(=O)c1cccc(NS(=O)(=O)c2cc(-c3cnc(C)o3)ccc2OC)c1
O=C(Nc1ccccc1N1CCCCC1)c1ccc2nccnc2c1
COc1ccc(Cn2ccn(CC(=O)Nc3cc(C)ccc3C)c(=O)c2=O)cc1
COc1ccccc1OCCNCC(O)COc1cccc2[nH]c3ccccc3c12 (centres undefined)
c1ccc(-n2nnnc2-c2cccnc2)cc1
Cc1ccc(-c2nc(CS(=O)(=O)CC(=O)NCc3ccccc3Cl)c(C)o2)cc1
COc1cc(C(=O)N2CCN(c3ccc(Nc4ccc(C)cc4)nn3)CC2)cc(OC)c1OC
COc1ccc2c(c1)C=C(C(=O)NCc1cc(Br)ccc1OC)CO2
Cc1cccc(C(=O)OCC(=O)Nc2sc3c(c2C#N)CCC3)c1
Fc1ccccc1OCCCCn1cncn1

Potency, active:
COc1ccc(CN2C(=O)C(C)S/C2=N/N=C/c2ccco2)cc1 (centres undefined) 50.1 µM
CN1C=CC=C/C1=C1\SC(=S)N(Cc2ccccc2)C1=O 20 µM
O=C1/C(=C\c2ccsc2)NC(=S)N1c1ccccc1 50.1 µM
Cc1cccc(C)c1-n1c(C)cc(/C=C2\C(=O)NN(c3ccccc3)C2=O)c1C 15.8 µM
O=C(NN1C(=O)C2C3C=CC(O3)C2C1=O)c1ccncc1 (centres undefined) 44.7 µM
COc1ccc(N2C(=O)C3C(C2=O)C(C(=O)c2ccccc2)N2CCCC32)cc1 (centres undefined) 10 µM
CCn1c(C(C)NC(=O)c2ccc(C)cc2)n[nH]c1=S (centres undefined) 39.8 µM
Nc1ccc(Nc2ccccc2)cc1 4.47 µM
COc1ccc(C(=O)NC(=S)N2CCNC(=O)C2CC(=O)OC(C)C)cc1 (centres undefined) 25.1 µM
CCOC(=O)CNC(=O)CSc1nnc(-c2cccc(OC)c2)n1CC 50.1 µM
Cc1nc2ccc(C(=O)O)cc2[nH]1 70.8 µM
Cc1ccc(S(=O)(=O)C(C#N)c2nc3ccccc3nc2N2CCCC2)cc1C (centres undefined) 2.82 µM
CCn1cc(CN2CCN(CC(C)(C)C)C(CCO)C2)c2ccccc21 (centres undefined) 50.1 µM
CC1CN(c2cc(=O)n(-c3cccc(Br)c3)c(=O)[nH]2)CC(C)O1 (centres undefined) 44.7 µM
COc1ccc(Nc2cc(Cl)ccc2C(=O)O)cn1 2.24 µM
C[N+](C)(C)CCNC(=O)c1c(O)c2c([nH]c1=O)CCCC2 10 µM
O=C(O)c1ccc(NS(=O)(=O)c2ccc3c(c2)C(=O)c2cc(S(=O)(=O)Nc4ccc(C(=O)O)cc4)ccc2-3)cc1 50.1 µM
C=CCNC(=S)/N=c1/ccccn1Cc1ccccc1 31.6 µM
COc1ccc(OCc2nnc3n2N=C(c2ccccc2)C(CC(=O)O)S3)cc1 (centres undefined) 1.58 µM

activity, negative = inhibition, inactive:
CCCc1[nH]nc2c1C(c1c(C)nn(-c3ccccc3)c1Cl)C(C#N)=C(N)O2 (centres undefined) -26.6% [at 12.7 µM]
COC(=O)[C@@]12CCCN1[C@H](c1ccc(-c3ccc(F)cc3)c(OC)c1)[C@H]1C(=O)N(C)C(=O)[C@H]12 17.2% [at 2.33 µM]
C=CCn1c(SCC(=O)NC)nnc1C12CC3CC(CC(C3)C1)C2 5.32% [at 102 µM]
Cc1ccccc1N1CCN(C2CCCN(C(=O)c3cn4c(C)cccc4n3)C2)CC1 (centres undefined) 9.34% [at 0.501 µM]
COc1ccc(NC(=O)C(=O)NCC(=O)Nc2cccc(C(F)(F)F)c2)cc1 2.22% [at 102 µM]
C[C@@H]1NC(=O)[C@@]2(C)[C@@H](c3ccccc3)[C@H]3COc4ccccc4[C@@H]3N2C1=O -3.98% [at 0.501 µM]
N#Cc1nc(-c2cccc3ccccc23)oc1N 2.47% [at 2.33 µM]
CC(C)(C)C(=O)CSc1ccc(S(=O)(=O)N2CCCC2)cn1 -13.9% [at 2.33 µM]
Cc1ccc(/C=N/NC(=O)CN2CCN(Cc3ccccc3)CC2)s1 14.1% [at 102 µM]
Cc1csc(NC(=O)CSc2nc(=O)n(CCCN(C)C)c3c2CCC3)n1 -47% [at 102 µM]
Cc1cccc(OCCC(=O)OCc2csc(CC(=O)Nc3ccccc3C)n2)c1 -6.68% [at 12.7 µM]
Cc1nn(CC(=O)N/N=C/c2ccc(F)cc2)c(C)c1[N+](=O)[O-] -0.915% [at 102 µM]
